According to PubChem BioAssay (NCI):
The panel holds about 79,000 compounds, 15% with a hit somewhere; the sample as a whole holds those more often. Active and inactive are the calls of the source. No stated cut-off is given here; in the data, active means growth inhibition above about 70%; inactive means the rest.

How the values were obtained:
[1] = NCI Yeast Anticancer Drug Screen. Data for the rad50 strain (AID 155);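 further: 0% = growth of vehicle-only cultures of the same strain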; conditions: S. cerevisiae rad50 strain growth inhibition, active compounds read high
Outline: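 Cells are treated with compound, grown, and their growth is then scored against vehicle-only cultures of the same repair-deficient yeast strain.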

[2] = NCI Yeast Anticancer Drug Screen. Data for the mec2-1 strain (AID 157); conditions: S. cerevisiae mec2-1 strain, active compounds read high
Outline: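 Mutant yeast (mec2-1) grown with compound; growth inhibition relative to vehicle control reported.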

[3] = NCI Yeast Anticancer Drug Screen. Data for the sgs1 mgt1 strain (AID 161);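 further: 0% = growth of cultures given vehicle only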; conditions: S. cerevisiae sgs1 mgt1 strain, active compounds read high
Outline: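 Compounds are added to genetically altered yeast, and growth is compared with cultures given vehicle alone to give percent inhibition.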

[4] = NCI Yeast Anticancer Drug Screen. Data for the cln2 rad14 strain (AID 165);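 further: 0% = growth equal to vehicle treated cultures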; conditions: S. cerevisiae cln2 rad14 strain, active compounds read high
Outline: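 Readout is yeast growth inhibition versus vehicle-treated controls, using a strain with cln2 and rad14 alterations exposed to compound.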

[5] = NCI Yeast Anticancer Drug Screen. Data for the bub3 strain (AID 167); conditions: S. cerevisiae bub3 mutant strain, active compounds read high
Outline: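 Part of a panel of yeast mutants defective in DNA damage repair or cell cycle regulation. Each strain is grown with compound, and inhibition is calculated relative to solvent-treated cultures.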

[6] = NCI Yeast Anticancer Drug Screen. Data for the mlh1 rad18 strain (AID 175); conditions: S. cerevisiae mlh1 rad18 strain growth inhibition, active compounds read high
Outline: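 Genetically defined yeast (DNA repair-deficient) exposed to compounds; growth inhibition determined relative to vehicle.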

[7] = at 5.0 µM (retest, dose inferred, filed as 0.5)
[8] = at 50.0 µM (retest, dose inferred, filed as 5.0)

Measured: growth inhibition

CCCC[N-]CC(O)C[NH-].O=C(O)CC(=O)O.[Pt+2] (configuration not stated)
active: [4]; at 50.0 µM 80%
inactive: [1]; [7] 2% | [1]; [8] 6% | [1]; at 50.0 µM 11.6% | [2]; [7] -10% | [2]; [8] -23% | [2]; at 50.0 µM 23.2% | [3]; [7] 1% | [3]; [8] 6% | [3]; at 50.0 µM 22.2% | [4]; [7] 1% | [4]; [8] 7% | [5]; [7] 3% | [5]; [8] 4% | [5]; at 50.0 µM 0.55% | [6]; [7] 0% | [6]; [8] -7% | [6]; at 50.0 µM 29.9%

C[C@@]12C[C@@H](Br)[C@H](Br)C[C@]1(C)O2
active: [1]; at 50.0 µM 94.5% | [2]; at 50.0 µM 98.7% | [3]; at 50.0 µM 98.1% | [6]; at 50.0 µM 93.2%
inactive: [1]; [7] 0% | [1]; [8] 16% | [2]; [7] -1% | [2]; [8] 8% | [3]; [7] 0% | [3]; [8] 15% | [4]; [7] -2% | [4]; [8] 2% | [4]; at 50.0 µM 64.5% | [5]; [7] -6% | [5]; [8] 0% | [5]; at 50.0 µM 55% | [6]; [7] -1% | [6]; [8] 6%

O=C(O)c1ccccc1N=N/C(=N\Nc1cc(S(=O)(=O)O)ccc1O)c1ccccc1
inactive: [1]; [7] -7% | [1]; at 50.0 µM 48.4% | [2]; [7] -5% | [2]; [8] 49% | [2]; at 50.0 µM 20.5% | [3]; [7] -3% | [3]; at 50.0 µM 46.5% | [4]; [7] -3% | [4]; [8] 47% | [4]; at 50.0 µM -32% | [5]; [7] 1% | [5]; at 50.0 µM 38.8% | [6]; [7] -4% | [6]; at 50.0 µM 44.5%
active: [1]; [8] 85% | [3]; [8] 95% | [5]; [8] 97% | [6]; [8] 74%

CCCNC(=O)c1cc2ccccc2cc1C(=O)OC
active: [1]; [8] 90% | [1]; at 50.0 µM 86% | [2]; [8] 90% | [2]; at 50.0 µM 88.5% | [3]; [8] 95% | [3]; at 50.0 µM 81.9% | [4]; [8] 74% | [4]; at 50.0 µM 81.1% | [5]; [8] 94% | [5]; at 50.0 µM 88.3% | [6]; [8] 94% | [6]; at 50.0 µM 86.2%
inactive: [1]; [7] 59% | [2]; [7] 48% | [3]; [7] 51% | [4]; [7] 49% | [5]; [7] 68% | [6]; [7] 65%
